# Measurements as given in PubChem BioAssay AID1032 (The Scripps Research Institute Molecular Screening Center, 2008).
# Among all 200,000 compounds or so, about 670 (0.34%) were called active. The sample holds actives, similar compounds and a random draw of the others, so the mix is not that of the screen. Rule as the data show it: active = activation above about 22%; inactive = the rest.
# Target: Peroxisome proliferator-activated receptor gamma (Homo sapiens) (UniProt P37231)
# Experiment: compounds enhancing SRC-2 coactivator binding to PPARgamma – biochemical, HTS, primary screen (AID 1032);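 also: 0% = vehicle and 100% = reference agonist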
# Conditions: PPARgamma LBD-SRC-2 recruitment, at 8 µM, stronger effect = higher value
# Chain of Peroxisome proliferator-activated receptor gamma (Homo sapiens) (P37231 whole entry, looked up): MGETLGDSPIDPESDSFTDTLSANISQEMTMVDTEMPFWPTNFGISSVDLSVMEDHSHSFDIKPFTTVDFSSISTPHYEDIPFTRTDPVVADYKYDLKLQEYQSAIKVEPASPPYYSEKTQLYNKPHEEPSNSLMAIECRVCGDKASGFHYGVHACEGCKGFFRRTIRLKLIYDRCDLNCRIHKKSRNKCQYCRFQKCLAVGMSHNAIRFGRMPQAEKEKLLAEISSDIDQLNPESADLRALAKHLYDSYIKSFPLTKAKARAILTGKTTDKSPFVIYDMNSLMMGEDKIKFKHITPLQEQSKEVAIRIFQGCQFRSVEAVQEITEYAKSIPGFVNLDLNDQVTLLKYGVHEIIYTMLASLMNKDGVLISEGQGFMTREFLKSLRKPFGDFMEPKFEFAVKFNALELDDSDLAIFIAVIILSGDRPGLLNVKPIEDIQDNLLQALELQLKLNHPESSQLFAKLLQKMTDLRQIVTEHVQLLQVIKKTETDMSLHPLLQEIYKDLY
row,Structure (SMILES),activation
1,COC(=O)CSc1nccc(-c2cccs2)n1,0.01% (inactive)
2,O=C1CN(C(=O)CN2C(=O)NC3(CCCCC3)C2=O)c2ccccc2N1,-3.02% (inactive)
3,CN1CCN(CCC(=O)N/N=C/C=C2\N(C)c3ccccc3C2(C)C)CC1,10% (inactive)
4,O=C(Cc1ccc(Br)cc1)N1CCN(c2ccccn2)CC1,4.3% (inactive)
5,O=C(Nc1ccc([N+](=O)[O-])cc1)C1CC12CCC2 (centres undefined),18.1% (inactive)
6,O=C(O)Cc1sc(-c2ccc(C(=O)O)cc2)nc1-c1ccccc1,10.9% (inactive)
7,CC1=C(C)C(=O)OC(C(C)C2CCC3C4CC=C5CC(OC6OC(COC7OC(CO)C(O)C(O)C7O)C(O)C(O)C6O)CC(O)C5(C)C4CCC23C)C1 (centres undefined),-5.38% (inactive)
8,O=C1OC(/C=C/c2ccccc2)=NC/1=C/c1ccco1,8.63% (inactive)
9,CCOC(=O)c1ccc(NC(=S)N2CCCC2)cc1,-1% (inactive)
10,COc1cc(/C=C(/NC(=O)c2ccc(Cl)cc2Cl)C(=O)O)cc(OC)c1OC,11.2% (inactive)
11,COc1cc2c(cc1OC)C(Nc1ccc(S(N)(=O)=O)cc1)=NC(C)(C)C2,77.9% (active)
12,N#Cc1ccc(-c2ccc(Cl)cc2)nc1Oc1ccc(F)cc1,322% (active)
13,O=C(COC(=O)c1ccncc1)c1ccccc1,-2.8% (inactive)
14,CCCOc1ccc(N/C=C/C(=O)C(C)(C)C)cc1,-1.64% (inactive)
15,O=C(O)Cc1sc(-c2ccccc2)nc1-c1cccs1,34.7% (active)
16,Cc1nccn1CCC1CCCCN1C(=O)CCc1nnc(-c2ccsc2)o1 (centres undefined),-4.68% (inactive)
17,COC(=O)Cn1cc(C(=O)c2cccs2)c2ccccc21,25.2% (active)
18,COc1ccc(C(=O)NCc2nnc(SCCOc3ccccc3)n2C)cc1,0.32% (inactive)
19,COCC(=O)Nc1ccc(Br)cc1,0.8% (inactive)
20,Cc1cccc(OCc2nnc(SCC(=O)N3CCN(C(=O)c4ccco4)CC3)n2C)c1C,4.26% (inactive)
21,CNC(=O)c1ccsc1NC(=O)c1ccc(S(=O)(=O)N2CCOCC2)cc1,14.3% (inactive)
22,O=c1c2ccccc2c(-c2ccccc2)nn1Cc1ccccc1,-3.47% (inactive)
23,CCCCOC(=O)c1ccc(NC(c2ccc(C)cc2)P(=O)(OC)OC)cc1 (centres undefined),7.71% (inactive)
24,S=c1[nH]cc(-c2ccc(Cl)cc2)n1-c1ccccc1,0.94% (inactive)

row,Structure (SMILES),activation
1,CN(C)S(=O)(=O)c1cccc(NC(=S)NCc2ccc3c(c2)OCO3)c1,4.42% (inactive)
2,COc1ccc(-c2nnco2)cc1OC,-1.39% (inactive)
3,CCN(/N=C/c1ccccc1)c1cc(=O)n(C)c(=O)[nH]1,-3.6% (inactive)
4,CCc1cccc(OC2OC(CO)C(O)C(O)C2NC(C)=O)c1 (centres undefined),9.45% (inactive)
5,CC(=O)Nc1ccc(S(=O)(=O)NC(C)C(=O)OCC(=O)NC2CCCC2)cc1 (centres undefined),-3.44% (inactive)
6,O=C(Cc1ccccc1)N1CCN(S(=O)(=O)c2ccc([N+](=O)[O-])cc2)CC1,7.91% (inactive)
7,Cc1ccc2nc(-c3cccc(Br)c3)cc(C(=O)Nn3cnnc3)c2c1,-0.43% (inactive)
8,COCCN(C(=O)CCC(=O)Nc1nccs1)C(C(=O)NC(C)(C)C)c1ccc(Cl)cc1 (centres undefined),5.4% (inactive)
9,COc1cc(C(=S)N2CCOCC2)ccc1O,5.98% (inactive)
10,CCn1c(SCc2cc(=O)n3ccsc3n2)nc2ccccc21,2.48% (inactive)
11,COc1cc(OC)nc(N/N=C(\c2ccccc2)c2ccncc2)n1,-0.95% (inactive)
12,Cc1cc(C)c2c(c1)cc(C)c1nnc(SCC(=O)Nc3cc(C)on3)n12,26.5% (active)
13,CCCC/S(C)=N/S(=O)(=O)c1ccc(C)cc1 (centres undefined),4.28% (inactive)
14,C/C(=N\Nc1ccc([N+](=O)[O-])cc1)c1ccc(-n2nncc2C(C)(C)C)cc1,-9.74% (inactive)
15,Cc1cccc2cc(C#N)c(N3CCCC3)nc12,-7.68% (inactive)
16,O=C(Nc1ccc(N2CCN(C(=O)C3CC3)CC2)cc1)c1cccs1,4.68% (inactive)
17,Cc1cccc(NC(=O)Cn2c(=O)n(Cc3ccccc3)c(=O)c3c(C)c(C)sc32)c1,3.34% (inactive)
18,CC(C(=O)N=Nc1c(O)n(C)c2ccc(Br)cc12)n1cnc2ccccc2c1=O (centres undefined),2.86% (inactive)
19,COc1ccc(NC(=S)NC2CCS(=O)(=O)C2)cc1 (centres undefined),6.88% (inactive)
20,Cc1ccccc1Cn1nc(C)c(NC(=O)C(F)(F)F)c1C,-0.15% (inactive)
21,O=C(/C=C/c1ccc(Cl)cc1Cl)NCc1ccco1,-0.42% (inactive)
22,CCn1cc(CNC(=O)c2cc([N+](=O)[O-])c(C)c([N+](=O)[O-])c2)cn1,-6.4% (inactive)
23,CCOC(=O)N1CCN(c2cc(C)c([N+](=O)[O-])cc2F)CC1,-3.32% (inactive)
24,Cc1ccc(NC(=O)c2ccc(S(=O)(=O)NCC3CCCO3)cc2)cc1C (centres undefined),-6.15% (inactive)

row,Structure (SMILES),activation
1,CC1=CC=CN2C1=NC(=O)CC2(C)C(=O)N(CC(=O)NC1CCCC1)c1ccccc1C (centres undefined),1.53% (inactive)
2,CCc1c(-c2ccccc2)nc(N)c(C#N)c1-c1cccs1,23.2% (active)
3,Cc1cccc2cc(CN(Cc3ccc4c(c3)OCO4)Cc3nnnn3C3CCCC3)c(=O)[nH]c12,27.4% (active)
4,CC(C(=O)N1CCOCC1)N1c2cccc3cccc(c23)S1(=O)=O (centres undefined),28.1% (active)
5,O=C(CSc1nc2c(cnn2-c2ccc(F)cc2)c(=O)[nH]1)N1CCCCCC1,5.39% (inactive)
6,COc1ccc(CC(=O)N2N=C(C)CC2(O)C(F)(F)F)cc1 (centres undefined),4.95% (inactive)
7,Cc1ccc(S(=O)(=O)NC(C(=O)N2CCOCCOCCOCCOCC2)c2ccccc2)cc1 (centres undefined),6.3% (inactive)
8,O=C(C1CCCO1)N1CCN(C(=S)Nc2cccc(Cl)c2)CC1 (centres undefined),-4.23% (inactive)
9,CC(=O)n1c(C=Nc2ccccc2)c(O)c2ccccc21,18.1% (inactive)
10,O=C(CSc1c2c(nc3ccc(Cl)cc13)CCCC2)NCc1ccco1,30.9% (active)
11,COc1ccc(Cl)cc1C(=O)NCc1cn(C)nc1C,8.12% (inactive)
12,Cc1ccc(CNC(=O)CC2Sc3ccccc3NC2=O)cc1 (centres undefined),0.66% (inactive)
13,c1ccc(COc2nsnc2N2CCOCC2)cc1,7.85% (inactive)
14,CS(=O)(=O)N1CCc2cc(C(=O)Nc3ccccc3)ccc21,-4.48% (inactive)
15,CCCOc1ccc(C2C(C(=O)c3ccc(C)o3)=C(O)C(=O)N2CCCn2ccnc2)cc1 (centres undefined),22.1% (active)
16,NC(=NC(=O)c1ccccc1)N1CCOCC1,11.2% (inactive)
17,C=CCn1c(-c2sc(-c3ccccc3)nc2C)n[nH]c1=S,7.03% (inactive)
18,COc1ccc(/C(O)=C2/C(=O)C(=O)N(c3nc(C)c(C)s3)C2c2ccco2)cc1 (centres undefined),22.7% (active)
19,CCC(c1nnnn1C1CCCC1)N(Cc1cccs1)Cc1cc2cccc(C)c2[nH]c1=O (centres undefined),7.3% (inactive)
20,COc1cccc(NC(=O)C(Sc2nc3ccccc3c(=O)n2CC(C)C)c2ccccc2)c1 (centres undefined),1.13% (inactive)
21,CCOC(=O)c1[nH]ncc1CN1CCCC(C(=O)c2ccc(OC)cc2C)C1 (centres undefined),-2.32% (inactive)
22,COc1ccc(CSc2nc(N3CCOCC3)c3c(c2C#N)CC(C)(C)OC3)cc1,-5.06% (inactive)
23,O=C(Cn1cc(C(=O)c2cccs2)c2ccccc21)NCc1cccs1,-4.53% (inactive)
24,CCOC(=O)C1CCN(C(=O)Cn2cc(C#N)c3ccccc32)CC1,3.64% (inactive)

row,Structure (SMILES),activation
1,CC(=O)Nc1ccc(Nc2c([N+](=O)[O-])cc(S(C)(=O)=O)cc2[N+](=O)[O-])cc1,6.76% (inactive)
2,O=C(NCc1ccco1)c1cc(-c2cccnc2)nc2ccc(Cl)cc12,8.92% (inactive)
3,Cc1ccc(NC(=O)CCOc2ccccc2)cc1S(=O)(=O)Nc1ccccc1Cl,3.41% (inactive)
4,Cc1c(-c2ccccc2)nc(N)c(C#N)c1-c1cccs1,6.63% (inactive)
5,Cc1cccc(-c2ncc(CN3CCC(CO)(CCCc4ccccc4)CC3)cn2)c1,5% (inactive)
6,CC(C)NC(=O)CSc1ccccc1C(=O)NCc1ccc2c(c1)OCO2,-4.93% (inactive)
7,Cc1nc2ccccc2cc1OCc1ccc(F)cc1,4.89% (inactive)
8,CCn1c(=O)cc(SCC(=O)NCCC2=CCCCC2)c2ccccc21,16.9% (inactive)
9,O=C(c1ccc(F)cc1)N1CCC(n2nnc3ccccc32)CC1,-10.4% (inactive)
10,O=C(CSc1ccsc1[N+](=O)[O-])N1CCCCC1,22% (active)
11,CCOC(=O)N1CCC(NC(=O)COc2cc(=O)n(C)c3ccccc23)CC1,-4.54% (inactive)
12,O=C(Nc1ccc(Cl)cc1)C1c2cccc[n+]2CC(=O)N1Cc1ccc2c(c1)OCO2 (centres undefined),-2.95% (inactive)
13,CCN(CC)CCCNC(=O)c1cc(-c2cccc(Cl)c2)on1,0.37% (inactive)
14,COC(C(=O)Nc1ccc(S(=O)(=O)Nc2ccc(C)c(C)c2)cc1)c1ccccc1 (centres undefined),-10.9% (inactive)
15,CCN(CCCNC(=O)CSc1cc(=O)n(C)c2cc(Cl)ccc12)Cc1ccccc1,26.1% (active)
16,CCOC(=O)N1CCN(C(=O)CSc2nc(C)nc3c2c(=O)n(C)c(=O)n3C)CC1,-8.15% (inactive)
17,COc1ccc(CC(NC(C)=O)C(=O)NC2CCN(C(=O)c3ccc(OC)c(OC)c3)CC2)cc1OC (centres undefined),-1.68% (inactive)
18,COc1cccc2c1OCC(CN1CCN(C3CCCCC3)C(CCO)C1)=C2 (centres undefined),1.05% (inactive)
19,Cc1n[nH]c(=S)n1/N=C/c1ccc(Br)o1,6.61% (inactive)
20,COCCNC(=O)Cn1cc(C(=O)c2cccs2)c2ccccc21,-7.11% (inactive)
21,CCn1c(=O)cc(SCC(=O)NCc2ccc3c(c2)OCO3)c2ccccc21,36% (active)
22,COc1ccc(O[C@H]2C=C[C@@H](c3ccccc3)O[C@@H]2CO/N=C/C[C@@H]2C=C[C@H](OC(C)=O)[C@@H](COC(C)=O)O2)cc1,1.19% (inactive)
